± gives the standard deviation of the averaged measurements.
The compounds below were run on HCI11 (cells of an ER-positive luminal breast cancer xenograft) (assay: cell viability (% of vehicle); higher = less cytotoxic). Details: 10 µM; 72 h.
In the case of O=C(NC1CCN(CCCCC2(C(=O)NCC(F)(F)F)c3ccccc3-c3ccccc32)CC1)c1ccccc1-c1ccc(C(F)(F)F)cc1 [Lomitapide], the cell viability is reported as 43.7. With CCCCCCCCOc1ccccc1C(=O)Nc1ccc(C(=O)OCC[N+](C)(CC)CC)cc1.[Br-] [Otilonium Bromide] the cell viability was 77.9. For COc1cc(Nc2c(C#N)cnc3cc(OCCCN4CCN(C)CC4)c(OC)cc23)c(Cl)cc1Cl [Bosutinib (SKI-606)], the cell viability was 101. In the case of CNC(=O)c1cc(Oc2ccc(NC(=O)Nc3ccc(Cl)c(C(F)(F)F)c3)c(F)c2)ccn1 [Regorafenib], the cell viability is reported as 43.5. With COC1=C(OC)C(=O)C(CCCCCCCCCCO)=C(C)C1=O [Idebenone] the cell viability was 87.2. For Nc1ncn(C2OC(CO)C(O)C2O)c(=O)n1 (configuration not stated) [5-Azacytidine], the cell viability was 170. In the case of CC(C)Nc1cc(-c2c[nH]c(C(=O)NC(CO)c3cccc(Cl)c3)c2)c(Cl)cn1 (configuration not stated), the cell viability is reported as 81.7. COc1cc(Nc2ncc(F)c(Nc3ccc4c(n3)N(COP(=O)(O)O)C(=O)C(C)(C)O4)n2)cc(OC)c1OC [Fostamatinib (R788)] gave a cell viability of 61. CNCCCC12CCC(c3ccccc31)c1ccccc12.Cl [Maprotiline HCl] showed a cell viability of 78.4. With COc1cc(C(=O)O)ccc1NC(=O)C1NC(CC(C)(C)C)C(C#N)(c2ccc(Cl)cc2F)C1c1cccc(Cl)c1F (configuration not stated) the cell viability was 118. Work on CC(NCCCc1cccc(C(F)(F)F)c1)c1cccc2ccccc12 (configuration not stated) [Cinacalcet] yielded a cell viability of 122. In the case of Cl.Clc1ccccc1CN1CCc2sccc2C1 [Ticlopidine HCl], the cell viability is reported as 91.6.

These compounds were tested on HCI13 (cells of an ER-positive luminal breast cancer xenograft) in the same assay as above. Details: 10 µM; 72 h.
Cc1ccc(-n2[nH]c(C)c(NN=C3C=CC=C(c4cccc(C(=O)O)c4)C3=O)c2=O)cc1C [Eltrombopag] was tested, and the cell viability was 54.9 ± 3. With Oc1c(Cl)cc(Cl)c2cccnc12 [Chloroxine] the cell viability was 65 ± 15. Work on CCN(CC)CCCC(C)Nc1ccnc2cc(Cl)ccc12.O=P(O)(O)O.O=P(O)(O)O (configuration not stated) [Chloroquine diphosphate] yielded a cell viability of 142 ± 20. COC(=O)NC(C(=O)NC(Cc1ccccc1)C(O)CN(Cc1ccc(-c2ccccn2)cc1)NC(=O)C(NC(=O)OC)C(C)(C)C)C(C)(C)C (configuration not stated) [Atazanavir] showed a cell viability of 81.7 ± 5.1. COc1cc2nccc(Oc3ccc(NC(=O)C4(C(=O)Nc5ccc(F)cc5)CC4)cc3)c2cc1OC.O=C(O)CC(O)C(=O)O [Cabozantinib malate (XL184)] was tested, and the cell viability was 85.1 ± 15. Work on O=C(C=Cn1cnc(-c2cc(C(F)(F)F)cc(C(F)(F)F)c2)n1)NNc1cnccn1 yielded a cell viability of 35.4 ± 2.5. In the case of Nc1ccn(C2OC(CO)C(O)C2O)c(=O)n1 (configuration not stated) [Cytarabine], the cell viability is reported as 76.4 ± 11. CO[C@H]1/C=C/O[C@@]2(C)Oc3c(C)c(O)c4c(O)c(c(/C=N/N5CCN(C6CCCC6)CC5)c(O)c4c3C2=O)NC(=O)/C(C)=C\C=C\[C@H](C)[C@H](O)[C@@H](C)[C@@H](O)[C@@H](C)[C@H](OC(C)=O)[C@@H]1C [Rifapentine] showed a cell viability of 133 ± 18. In the case of CS(=O)(=O)O.Cc1c(O)cccc1C(=O)NC(CSc1ccccc1)C(O)CN1CC2CCCCC2CC1C(=O)NC(C)(C)C (configuration not stated) [Nelfinavir Mesylate], the cell viability is reported as 48.22 ± 0.17. CCN(CC)CCNC(=O)c1c(C)[nH]c(C=C2C(=O)Nc3ccc(F)cc32)c1C.O=C(O)CC(O)C(=O)O [Sunitinib malate] was tested, and the cell viability was 58.1 ± 1.6. N.N.O=C([O-])C1(C(=O)[O-])CCC1.[Pt+2] [Carboplatin] showed a cell viability of 86.87 ± 0.21. CC(NCCCc1cccc(C(F)(F)F)c1)c1cccc2ccccc12.Cl (configuration not stated) [Cinacalcet HCl] was tested, and the cell viability was 43.3 ± 2.8. COC(=O)c1ccc2c(c1)NC(=O)C2=C(Nc1ccc(N(C)C(=O)CN2CCN(C)CC2)cc1)c1ccccc1 [Nintedanib (BIBF 1120)] was tested, and the cell viability was 71.2 ± 12. For COc1cc(C(=O)NS(=O)(=O)c2ccccc2C)ccc1Cc1cn(C)c2ccc(NC(=O)OC3CCCC3)cc12 [Zafirlukast], the cell viability was 111 ± 2.8. CCC(=C(c1ccccc1)c1ccc(OCCN(C)C)cc1)c1ccccc1.O=C(O)CC(O)(CC(=O)O)C(=O)O [Tamoxifen Citrate] showed a cell viability of 37.6 ± 3.9.

— the supplement of paper PMC6992640
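Further: PDX cells carrying CMV promoter-driven luciferase, viability read as total photon flux per second by IVIS imaging following D-luciferin, vehicle control 0.1% DMSO.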
